Molecules are shown by their SMILES. About 4,300 (8.3%) of roughly 52,000 compounds were called active. Cut-off read from the data, not from the text of the source: active = survival mostly below about 52% (no sharp cut-off); inactive = mostly above about 56%. Many of the other results were omitted from the sample, so actives are more common in it than they were.

The subject of this test is DeltatarO mutant. The test can be described thus: S. aureus survival, RN4220 and DeltatarO strains – OD600, teichoic acid synthesis inhibitors, primary screen (AID 463173). The conditions noted are these: S. aureus RN4220 wild type/DeltatarO growth, OD600, 18 h, stronger effect = lower value, screened at 18.75 µg/mL (by protocol).
As to `Cc1nc2ccn(Cc3cccs3)c(=O)c2cc1C(=O)N1CCN(c2ccc(F)cc2)CC1`, the survival was 131% (inactive).

Turning to `Nc1nc(SCC(=O)Nc2cccc(C(F)(F)F)c2)n[nH]1`, the survival is 63% (inactive).

For `CC1CN(C(=O)CCC(=O)NCc2cccc(Cl)c2)c2ccccc2S1` (stereo not given), the survival is 100% (inactive).

Regarding `O=C(CSc1nc(-c2ccc(F)cc2)[nH]c1-c1ccccc1)Nc1ccccc1`, the survival is 67% (inactive).

On to `CCc1ccc(OCC2c3cc(OC)c(OC)cc3CCN2C(=O)COc2ccccc2)cc1` (stereo not given), for which the survival is 91% (inactive).

For `COc1ccc(Nc2cc(C)c3cc(NC(=O)c4cc(OC)cc(OC)c4)ccc3n2)cc1`, the survival is 94% (inactive).

Take `Cc1cccc(-c2nc(CSCC(=O)NCCc3ccc(Cl)cc3)c(C)o2)c1`: the survival was -7% (active).

As for `O=C(CSc1nnnn1Cc1ccccc1)NCCc1ccccc1`, the survival was 89% (inactive).

Turning to `COc1cccc(CNC(=O)CCn2c(=O)c3cccn3c3cccnc32)c1OC`, the survival was 98% (inactive).

On to `CCCOc1cccc(C(=O)N(Cc2ccc(C)o2)C2CCS(=O)(=O)C2)c1` (stereo not given), for which the survival was 90% (inactive).

With `CCCCOC(=O)c1ccc(NC(=O)c2ccc3c(c2)CCN3S(C)(=O)=O)cc1`, the survival was 96% (inactive).

Regarding `COc1ccc(CN(C(=O)c2ccc(OCC(C)C)cc2)C2CCS(=O)(=O)C2)cc1` (stereo not given), the survival is 93% (inactive).

`COc1ccccc1C1Nc2ccccc2-n2c(-c3ccccc3)c3c(=O)n(C)c(=O)n(C)c3c21` (stereo not given): the survival is 53% (inactive).

As to `COc1ccc(C(CN)c2c[nH]c3ccccc23)cc1` (stereo not given), the survival was 107% (inactive).

`CC(C)(C)c1ccc(C(=O)NCC(c2cccnc2)N2CCc3ccccc3C2)cc1` (stereo not given): the survival is 98% (inactive).

Regarding `CCn1c(SCC(=O)OC)nnc1-c1ccc(O)cc1`, the survival was 99% (inactive).

In the case of `COc1ccc(CCNC(=O)C(=O)NCC(c2ccc3c(c2)OCO3)N2CCOCC2)cc1` (stereo not given), the survival is 32% (active).

Take `Cc1cc(C)c(S(=O)(=O)Nc2ccc3oc(C)c(C(=O)OC(C)C)c3c2)cc1C`: the survival was 48% (active).

`CCOc1ccc(C2=NC(c3ccc(OC)cc3)=Nc3ccc(Cl)cc3N2)cc1`: the survival is 71% (inactive).

Take `COc1ccc2c(c1)c1c(c(=O)n(CCc3ccccc3)c(=O)n1Cc1ccc(F)cc1)n2C`: the survival is 6% (active).

For `Cc1ccc(S(=O)(=O)CC(=O)N2CCN(c3nc4c(F)cccc4s3)CC2)cc1`, the survival was -5% (active).

On to `COc1ccc2c(c1)c1c(c(=O)n(-c3ccc(F)c(Cl)c3)c(=O)n1Cc1ccccc1C)n2C`, for which the survival was 83% (inactive).

Consider `CCN(CC)CCNC(=O)c1sc2nc(C)cc(C)c2c1-n1cccc1`, for which the survival was 86% (inactive).

Turning to `CCC(=O)C1C(=O)CC(C)(C)CC1=O`, the survival was 103% (inactive).

As to `CCOc1ccc(CNCCCSc2nnnn2C)cc1OC`, the survival is 74% (inactive).

As to `Cc1ccc(-c2nnc(SCC(=O)NCc3ccccc3)o2)cc1`, the survival was 142% (inactive).

As for `CC(=O)Nc1ccccc1-c1nc2ccccc2n(CC(=O)Nc2ccc(C)c(Cl)c2)c1=O`, the survival is 101% (inactive).

As for `O=C1CC(c2ccc(Br)cc2)c2c(ccc3ccccc23)N1` (stereo not given), the survival was 32% (active).

Regarding `CCOc1ccc(CNC(=O)Cc2ccc(NC(=O)N3CCSc4ncccc43)cc2)cc1`, the survival was 96% (inactive).

For `Cc1nn2c(=O)cc(COc3ccc(/C=C(\C#N)C(=O)Nc4ccccc4)cc3Cl)nc2s1`, the survival was 49% (active).

For the compound `COc1ccc(CNC(=O)c2cc3c(=O)n(Cc4cccnc4)ccc3nc2C)cc1`, the survival was 37% (active).

For the compound `Fc1ccccc1Cc1cn2cc(-c3ccc(Cl)cc3)nc2s1`, the survival is 66% (inactive).

Take `Cc1cccc(-c2noc(CCCC(=O)NCc3ccco3)n2)c1`: the survival was 42% (active).

With `CCOC(=O)c1c(C)oc2c1cc(NS(=O)(=O)c1ccc(C)cc1)c1ccccc12`, the survival is 56% (inactive).

`COc1cccc(-c2cn3c(n2)sc2cc(C(=O)NCCCc4ccccc4)ccc23)c1`: the survival is 54% (inactive).

Consider `CCC(C(=O)Nc1cc(OC)ccc1OC)n1c(C)c2cnn(-c3ccccc3)c(=O)c2c1C` (stereo not given), for which the survival is 107% (inactive).

Consider `CCc1ccccc1NC(=O)CSc1nc2ccccc2nc1Cc1cccc(OC)c1`, for which the survival is 86% (inactive).

For the compound `O=C(NCc1nc(-c2ccccc2)no1)c1ccco1`, the survival is 68% (inactive).

Turning to `COc1c(C)cc(S(=O)(=O)NCCc2c(C)[nH]c3ccccc23)c(C)c1C`, the survival was 59% (active).

Regarding `O=C(c1ccccc1)n1nc(-c2ccco2)nc1NCc1ccccc1Cl`, the survival was 103% (inactive).

For the compound `Cc1nnc2c(N3CCN(c4ccccc4F)CC3)nc3ccc(C(=O)c4ccccc4)cc3n12`, the survival is 93% (inactive).

As for `COCCCNC(=O)c1cc(-c2ccc(OC)cc2)nc2n[nH]c(-c3ccc(Cl)cc3)c12`, the survival is 73% (inactive).

In the case of `O=C(O)c1ccc(NC(=O)c2ccc(Cl)c(S(=O)(=O)N3CCCCCC3)c2)cc1`, the survival was 131% (inactive).

Regarding `Cc1cn(C)c(CC(=O)NCc2cccc(Cl)c2)c1C(=O)O`, the survival was 20% (active).

As for `CCCSc1nc(-c2ccc(OC)cc2)cc(-c2ccccc2OC)c1C#N`, the survival was 64% (inactive).

For the compound `Cc1cccc(NC(=O)c2cnc3sc(N4CCCC4)nn3c2=O)c1C`, the survival is 73% (inactive).

Take `O=C(Nc1ccc(OC(F)(F)F)cc1)C(NS(=O)(=O)c1cccc2nsnc12)c1ccccc1` (stereo not given): the survival is 56% (inactive).

As for `COC(=O)c1c(NC(=O)COc2c(C)ccc(C)c2C)sc2c1CCC(C)C2` (stereo not given), the survival is 22% (active).

For `COc1ccc(S(=O)(=O)N(CCc2ccccc2)CC(=O)Nc2cc(Cl)ccc2C)cc1`, the survival is 58% (inactive).

Take `Cc1cccc(N2CCN(C(=O)CCS(=O)(=O)c3ccc4c(c3)CC(=O)N4C)CC2C)c1` (stereo not given): the survival was -2% (active).

On to `CCOc1ccc(Nc2c(S(=O)(=O)c3ccccc3)cnc3ccccc23)cc1`, for which the survival is 38% (active).

`O=C(NCc1cccs1)c1ccc2c(c1)sc1nc(-c3ccc(F)cc3)cn12`: the survival is 71% (inactive).

As for `Cc1ccc(NC(=O)CCCn2nc(C)c3c(C)n(-c4ccccc4)nc3c2=O)c(Cl)c1`, the survival is 89% (inactive).

`CCOC(=O)CCNC(=O)N1CCN(S(=O)(=O)c2ccc3c(ccn3C)c2)CC1`: the survival was 89% (inactive).

`CCCN(C(=O)c1cc2c(s1)-c1ccccc1OC2)c1ccccc1F`: the survival was -4% (active).

`COc1ccccc1CNC(=O)CC(c1ccc(OC)c(OC)c1)N1Cc2ccccc2C1=O` (stereo not given): the survival was 83% (inactive).

On to `CCNc1nc(NCC)nc(N(C#N)CC)n1`, for which the survival was 62% (inactive).

Regarding `CCOC(=O)c1[nH]c(C)c(CCC(=O)Nc2cc(Cl)ccc2C)c1C`, the survival is 73% (inactive).

Turning to `CCCCCn1c(=O)[nH]c2cc(C(=O)N3CCN(c4ccccc4)CC3)ccc2c1=O`, the survival was 68% (inactive).

As to `CCCOc1ccccc1Cn1c(=O)sc2ccccc21`, the survival is -2% (active).

As for `CCc1ccccc1NC(=O)c1ccc2c(c1)N(Cc1cccc(Cl)c1)C(=O)c1ccccc1S2(=O)=O`, the survival was 81% (inactive).

On to `Cc1ccc(N2CCN(S(=O)(=O)c3nnc(NC(=O)c4ccccc4)s3)CC2)cc1`, for which the survival is 57% (inactive).

As to `Cc1cc(C)c(C#N)c(SCc2cccnc2)n1`, the survival was 53% (inactive).

With `COC(=O)c1sc2cccc(F)c2c1S(=O)(=O)Nc1cc(C)c(Cl)cc1OC`, the survival was 89% (inactive).

Regarding `CCc1nnc(NC(=O)c2nc(SCc3ccccc3C)ncc2Cl)s1`, the survival is 96% (inactive).

For the compound `COc1ccc(NC(=O)CSc2nc3c(oc4ccccc43)c(=O)n2-c2ccc(C)c(C)c2)cc1`, the survival is 82% (inactive).

Regarding `Cc1c(C2=CCN(S(=O)(=O)c3cccc(Cl)c3)CC2)c2ccccc2n1CC(=O)N1CCCC1`, the survival was 75% (inactive).

Take `COc1ccccc1CNC(=O)c1ccc(-c2nc(CS(=O)(=O)c3ccc(C)cc3)c(C)o2)cc1`: the survival is 73% (inactive).

As to `CC(=O)N(Cc1cccnc1)c1nc2ccc(F)cc2s1`, the survival is 81% (inactive).

Take `O=C(CCCn1c(=O)c2cccn2c2ccc(F)cc21)NCCc1ccccc1`: the survival is 47% (active).

`CCOc1ccc(-c2cc(NC(=O)Nc3cccc(C(C)=O)c3)c(C(=O)OC)s2)cc1`: the survival is 53% (inactive).

Consider `CCC(CC)C(=O)Nc1ccc(C(=O)OCc2cc(=O)n3nc(C4CC4)sc3n2)cc1`, for which the survival was 80% (inactive).

In the case of `O=C(c1cccs1)c1cn(CCOc2ccccc2F)c2ccccc12`, the survival was 104% (inactive).

As for `CC1CCCCN1C(=O)CSc1nc(C2CC2)nc2ccccc12` (stereo not given), the survival is 82% (inactive).

In the case of `CC(C)(C)OC(=O)N1CCC(c2c(C(=O)NC3CCCCC3)cnn2-c2ccc(F)cc2F)CC1`, the survival was 76% (inactive).

As for `O=S(=O)(c1ccc(Br)cc1)c1nc(-c2ccco2)oc1SCc1ccccc1F`, the survival was 44% (active).

In the case of `Cc1ccc(C)c(N2CCN(C(=O)C3CCN(Cc4nc(-c5cccc(Cl)c5)oc4C)CC3)CC2)c1`, the survival was 47% (inactive).

Turning to `COc1ccc(N(Cc2nnc3n2CCCCC3)C(=O)Nc2cccc(C)c2)cc1Cl`, the survival was 81% (inactive).

`O=C1CSC2(C(=O)N(Cc3ccccc3F)c3ccccc32)N1c1cccc(C(F)(F)F)c1` (stereo not given): the survival is 87% (inactive).

On to `CCOC(=O)CSc1ncnc2sc3c(c12)CCC3`, for which the survival is 96% (inactive).

Turning to `COc1ccc(C(Nc2ccccn2)c2ccc3ccc(C)nc3c2O)cc1C` (stereo not given), the survival was 40% (active).

`CCC(C)NC(=O)Cn1c(=O)cc(-c2ccccc2)c2c(C)nn(C)c21` (stereo not given): the survival was 70% (inactive).

In the case of `O=C(c1cc(-c2ccc(O)cc2)on1)N1CCN(c2ccccc2)CC1`, the survival was 96% (inactive).

In the case of `COc1cccc(CNC(=O)Cc2c(C(=O)O)c(C)cn2C)c1`, the survival was 8% (active).

`COc1ccc(-n2c(=O)c3c4c(sc3n3c(SCCC(C)C)nnc23)COC(C(C)C)C4)cc1` (stereo not given): the survival is 59% (inactive).

For `CCSc1nnc2n(-c3cccc(C)c3)c(=O)c3c4c(sc3n12)CCCC4`, the survival was 71% (inactive).

In the case of `O=C(O)CCc1ccc(-c2ccccc2)n1CC(=O)Nc1ccccc1C(F)(F)F`, the survival was 60% (inactive).

`Cc1nn(CC(=O)Nc2ccccc2F)c(=O)c2c(C)n(-c3ccc(Cl)cc3)nc12`: the survival was 102% (inactive).

For `Cc1ccc2nc(N3CCN(c4ccccc4F)CC3)c3nnnn3c2c1`, the survival is 87% (inactive).

As for `CCOC(=O)C1CCCN(C(=O)c2ccc(-n3ccc4ccccc43)s2)C1` (stereo not given), the survival is -1% (active).

Consider `CCOCCCN1C(=O)CN(C2CCCCCC2)C(=O)C1c1ccc(OCC)c(OC)c1` (stereo not given), for which the survival was 122% (inactive).

For `Cc1cc(C)cc(-n2cnc3cc(C(=O)NCCc4ccccc4)ccc32)c1`, the survival is 78% (inactive).

On to `CCCn1c(N2CCN(Cc3ccc(Cl)cc3)CC2)nc2ccccc21`, for which the survival was 91% (inactive).

On to `COc1cccc(-c2cc(C(F)(F)F)n3nc(-c4ccc(C)cc4)cc3n2)c1`, for which the survival is 142% (inactive).

Regarding `Cc1ccc2nc(/C(C#N)=C/c3ccc(-c4ccc(F)cc4F)o3)[nH]c2c1`, the survival was 11% (active).
